Source: PubChem (several laboratories)
GSIS activator – GLuc luminescence reporter in INS-1E cells, primary screen for activators of glucose-dependent secretion of insulin. INS-1E GLuc reporter insulin secretion, 2-3 h. activation, % at 16.6 µM. 370,000 compounds, 0.61% hits. AID 743287;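 active = lowest replicate activation of at least 40%, so every replicate reaches that level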;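 note: 0% = median of neutral control wells and 100% = median of IBMX positive control wells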
ARNT TACC3 PPI – ARNT/TACC3 interaction disruption | 390,000 compounds, 0.66% hits | inhibition, % at 9.99 µM | AlphaScreen His-ARNT PAS-B/GST-TACC3 binding, luminescence; TACC3 fragment carries E629A point mutation | Q9Y6A5;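 active = mean inhibition of replicates at least 50% and at least half of replicates each reaching 50%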;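 note: 0% = complete ARNT plus TACC3 wells and 100% = ARNT alone without TACC3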
CendR NRP1 mod – NRP-1/CendR interaction modulation | 360,000 compounds, 0.85% hits | inhibition, % at 25 µM | FAM-RPARPAR peptide binding to NRP-1, fluorescence polarization | O14786;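 active = inhibition or corrected inhibition above about 18%, plus a signal ratio from 0.5 to 1.5, limit read from the data, passing the limit was not always enough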
hiPSC survival – increases survival of single human iPS cells. hiPSC single-cell survival, ATPlite luminescence; 100% = ROCK inhibitor wells, 0% = DMSO. survival enhancement, % at 20 µM. 360,000 compounds, 0.044% hits. AID 602274; in the data active = survival enhancement above about 18%;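 note: cells exposed to compounds for 16 hours before the ATP read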
ABCB6 inh 2 – blocks the human ABCB6 transporter | Q9NP58 | K562-ABCB6 porphyrin accumulation, flow cytometry, 1 h; hits give low values | fluorescence ratio to DMSO, % at 10 µM | 360,000 compounds, 0.19% hits | AID 602162;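 active = fluorescence ratio to DMSO below 75%, the collection mean minus 3 SD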;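 note: signal is porphyrin accumulated inside mitochondria; 100% equals median channel fluorescence of DMSO control wells; lower ratio means ABCB6 inhibition with less porphyrin fluorescence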
Target sequence (Q9NP58 whole entry, looked up): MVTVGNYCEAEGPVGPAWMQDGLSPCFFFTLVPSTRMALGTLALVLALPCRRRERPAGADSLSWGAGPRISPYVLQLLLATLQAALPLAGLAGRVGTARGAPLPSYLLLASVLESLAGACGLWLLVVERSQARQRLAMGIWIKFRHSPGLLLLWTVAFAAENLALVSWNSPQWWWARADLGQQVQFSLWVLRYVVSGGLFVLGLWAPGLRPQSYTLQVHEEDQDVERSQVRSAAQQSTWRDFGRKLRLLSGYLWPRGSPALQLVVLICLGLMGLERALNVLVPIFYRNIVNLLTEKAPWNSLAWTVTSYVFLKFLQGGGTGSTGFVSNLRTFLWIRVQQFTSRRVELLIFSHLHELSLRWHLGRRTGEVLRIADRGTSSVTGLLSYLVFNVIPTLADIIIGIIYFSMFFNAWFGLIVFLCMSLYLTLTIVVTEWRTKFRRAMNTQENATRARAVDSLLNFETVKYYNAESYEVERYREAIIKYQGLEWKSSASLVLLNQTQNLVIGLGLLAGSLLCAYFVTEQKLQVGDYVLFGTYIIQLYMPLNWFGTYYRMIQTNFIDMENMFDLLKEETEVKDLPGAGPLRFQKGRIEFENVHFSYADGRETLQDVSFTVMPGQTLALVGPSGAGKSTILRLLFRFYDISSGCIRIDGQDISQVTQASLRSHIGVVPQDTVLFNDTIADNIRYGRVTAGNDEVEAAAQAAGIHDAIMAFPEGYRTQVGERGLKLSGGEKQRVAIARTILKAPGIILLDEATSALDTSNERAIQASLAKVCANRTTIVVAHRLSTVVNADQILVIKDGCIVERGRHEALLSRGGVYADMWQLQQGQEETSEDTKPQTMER
* marks the source's active call; other numbers are inactive results; nt = not tested or not shown. Only some compounds are listed: those with a hit (about 1.8% of all), similar ones and a draw of the others.

SMILES	GSIS activator	ARNT TACC3 PPI	CendR NRP1 mod	hiPSC survival	ABCB6 inh 2
CCOc1ccccc1/C=N/NC(=O)CSc1n[nH]c(=O)[nH]c1=O	1	-1	1	-1	103
COc1ccc2nc(-c3ccc(N)cc3)[nH]c2c1	nt	0	-1	-3	78
CN(C)C(=O)c1cccc(-c2ccc(C3[C@H]4CNC[C@@H]3N4S(=O)(=O)c3ccccc3F)cc2)c1 (stereo not given in full)	-14	nt	nt	nt	nt
COc1cccc(C#Cc2ccc([C@@H]3[C@@H](CO)N4C(=O)CN(C(C)=O)C[C@@H]34)cc2)c1	-10	nt	nt	nt	nt
CCCC(=O)Nc1ccc2c(c1)C(=O)N(C)C[C@@H](OC)[C@H](C)CN(Cc1ccc(-c3ccccn3)cc1)[C@H](C)CO2	-31	9	nt	nt	nt
COc1ccc(OC)c2[nH]c(=O)c(CCNS(=O)(=O)c3ccc(Cl)cc3)cc12	nt	48*	5	0	102
COc1cccc(OCCNC(=O)Nc2cc(F)c(F)cc2Cl)c1	-8	0	25*	-1	98
Cc1cc(C(=O)CSc2nc(N)cc(=O)[nH]2)c(C)n1CC1CCCO1 (stereo not given)	nt	-2	21*	0	94
O=C(Nc1ccc(N2CCOCC2)cc1)c1cccc(S(=O)(=O)N2CCCC2)c1	1	-1	-7	24*	95
Cc1cc(NCCCn2ccnc2)n2nc(-c3ccc(Cl)cc3)cc2n1	14	12	-4	-2	104
Cc1ccc(C(=O)CCS(=O)(=O)c2ccc(Cl)cc2)cc1	0	-2	20*	0	103
COc1ccc2c3c(n(C)c2c1)[C@H](CO)N(C)CC31CN(S(=O)(=O)c2cn(C)cn2)C1	-1	nt	nt	nt	nt
COc1ccccc1S(=O)(=O)N1CC[C@@H]2[C@H]1c1cc(-c3ccccc3F)ccc1N[C@@H]2CO	-6	-13	nt	nt	nt
CCOC(=O)C1CCCN(C(=O)C2COc3ccccc3O2)C1 (stereo not given)	42*	-3	-10	0	99
CCCc1sc(N/N=C/c2ccccn2)nc1-c1ccc(Br)cc1	-5	33*	-14	0	97
CSc1cnc2c(=O)[nH]c(=O)n(C)c2n1	7	nt	27*	-2	98
O=C(COC(=O)c1ccc(N2CCCC2=O)cc1)Nc1ccccc1	-13	10	-5	0	101
O=C(/C=C/C(Cl)(Cl)Cl)Nc1ccc(Cl)cc1	170*	-3	2	-2	89
O=S(=O)(N[C@@H]1CC[C@H](CCn2cc(C3CC3)nn2)O[C@H]1CO)c1ccc(Cl)cc1	1	nt	nt	nt	nt
O=C(O)C1Nc2c(O)cccc2C2C=CCC12 (stereo not given)	4	75*	11	1	100
NS(=O)(=O)c1cccnc1Nc1ccc(Cl)c(Cl)c1	1	-4	0	0	90
O=C(Nc1cc(F)ccc1F)N[C@H]1C=C[C@H](CC(=O)N2CCc3ccccc3C2)O[C@H]1CO	-11	nt	nt	nt	nt
CC(=O)Nc1ccc(NC(=O)C2CC(=O)N=C(N)S2)cc1 (stereo not given)	nt	nt	32*	6	107
Nc1nc(CN2CCCCCC2)nc(Nc2ccccc2)n1	nt	52*	-7	-1	96
CCN1/C(=C/C(C)=O)Sc2ccc(OC)cc21	nt	5	4	0	99
SMILES	GSIS activator	ARNT TACC3 PPI	CendR NRP1 mod	hiPSC survival	ABCB6 inh 2
OC(c1ccccc1)(c1ccccc1)C1CCN(CCCOc2ccc3c(c2)CCCC3)CC1	762*	nt	2	0	98
Cc1nc(S(=O)(=O)N2CCN(Cc3cccc(OCCO)c3)CC2)cn1C	nt	-1	nt	nt	nt
C/C=C/c1cccc(-c2nc(C(=O)NCc3ccncc3)cc3c2[C@@H](CCO)N([S@](=O)C(C)(C)C)C3)c1	-18	nt	nt	nt	nt
Cc1onc(-c2c(Cl)cccc2Cl)c1C(=O)c1c[nH]c(C(=O)NCCCN2CCOCC2)c1	nt	-2	23*	0	105
CCO[C@@H]1OC(C(=O)NCc2ccccc2)=C[C@H](c2coc3ccccc3c2=O)[C@H]1CCCO	-5	3	20*	-3	98
CCCCC(=O)Nc1ccc(C(=O)NNC(=O)c2ccc(C)c(Br)c2)cc1	64*	-3	-5	1	94
CN1CCC(N(C)S(=O)(=O)c2ccc(NC(=O)COc3cccc(Cl)c3)cc2)CC1	64*	6	20	0	99
Cc1cccc(S(=O)(=O)N2CC[C@@H]3[C@H](CO)N(C)c4ccc(C#Cc5ccc(F)cc5)cc4[C@@H]32)c1	nt	48*	nt	nt	nt
CCc1nnc(N2C(=O)c3ccccc3C2(O)c2ccccc2)s1 (stereo not given)	42*	4	2	0	98
Cc1cccc(C)c1NC(=O)C1c2ccccc2Oc2ccccc21	51*	-1	-3	0	109
COc1cc(NCCCNC(C)C)c2nccc(C)c2c1	9	77*	26*	-2	114
COc1cc2c(cc1OC)/C(=C/C(C)=O)OC2	119*	nt	16	nt	nt
COc1cc(CNCc2ccccn2)ccc1OCC(N)=O	13	49*	-2	2	93
O=C(c1ccccn1)N1C[C@H]2[C@@H](c3ccccc31)[C@H](CO)N2C(=O)CC1CC1	10	23	nt	nt	nt
CC(C)(C)c1ccc(S(=O)(=O)N2CCN(c3ncccn3)CC2)cc1	16	nt	27*	1	89
Cc1cccc(-c2ccc([C@@H]3[C@H](CO)N4CCCCN(S(=O)(=O)c5cn(C)cn5)C[C@@H]34)cc2)c1	-20	13	nt	nt	nt
CCOC(=O)c1c(C)n(CC(O)CN(CC)CC)c2cc(Br)c(OC)cc12 (stereo not given)	68*	-6	-1	0	92
COc1cc(NS(=O)(=O)c2ccc(NC(C)=O)cc2)nc(OC)n1	6	-14	-2	-1	98
COc1ccc(NC(=O)CCC(=O)Nc2cc(OC)c(NC(=O)c3cccs3)cc2OC)cc1	6	1	2	0	93
CCC(=O)N1C[C@H]2[C@@H](c3ccccc31)[C@H](CO)N2C(=O)Nc1ccccc1F	-1	-10	nt	nt	nt
Cc1cc(NC(=O)CSc2nc(N)c(NC(=O)c3ccc(F)c(F)c3)c(=O)[nH]2)no1	-17	-1	23*	0	97
CCC(=O)N1CC[C@H]2[C@H](CO)Nc3ccc(-c4ccc(OC)cc4)cc3[C@H]21	28	-1	nt	nt	nt
COc1ccccc1N(C)S(=O)(=O)c1ccc(C(=O)Nc2cccc(Br)c2)cc1	-20	-2	27*	0	97
CCCCC(=O)Nc1ccc(C(=O)NNC(=O)CCc2ccccc2)cc1	-3	2	-7	-2	90
CCOc1cc(/C=C2\CN(CC)C/C(=C\c3ccc(O)c(OCC)c3)C2=O)ccc1O	-40	4	3	-1	100
CN1[C@@H]2c3ccc(C4=CCCCC4)c(=O)n3C[C@H]1[C@H](CO)[C@H]2C(=O)NCc1cccc(F)c1	-4	-1	nt	nt	nt
OC(CNCc1ccccc1)c1ccccc1 (stereo not given)	nt	1	0	1	101
COc1ccc(-c2ccc(-c3noc(-c4ccco4)n3)c(OC)n2)cc1	55*	5	-35	8	99
CCN1CC(=O)N2[C@H](C1)[C@H](c1ccc(-c3ccccc3F)cc1)[C@@H]2CO	8	nt	nt	nt	nt
